The source of these data is PubChem BioAssay.

The first test in a line: reducers of polyQ inclusions in PC12 cells, cell-based, NGF-treated PC12, GFPQ80 (AID 1614).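 Also: lower means fewer inclusions and 0 means no inclusions at all.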 As to conditions: PC12 NGF-treated GFP-polyQ80 inclusion reduction.
In the case of `C[C@@H]1CC[C@H]2[C@@H](C)C(=O)O[C@@H]3OC4(C)CC[C@@H]1[C@]32OO4`, the inclusion score turned out to be 2.
Regarding `CO[C@H]1[C@H](O)[C@H](O[C@H]2CC[C@]3(C)C4CC[C@]5(C)C(C6=CC(=O)OC6)CC[C@]5(O)C4CC[C@@H]3C2)O[C@@H](C)[C@@H]1O` (some centres undefined), the inclusion score came to 2.
On the same count and under the same terms, as for `COc1ccc2c(c1)[C@]13CCCC[C@H]1[C@H](C2)N(C)CC3`, the figure is 2; as for `O=C1CC2OCC=C3CN4CC[C@]56c7ccccc7N1C5[C@H]2[C@H]3CC46` (some centres undefined), 1.
The same measure, in the same setting: as for `C=C1C2CC[C@H]3[C@]4(C)C[C@H](OC5OC(CO)C(OS(=O)(=O)O)C(OS(=O)(=O)O)C5OC(=O)CC(C)C)C[C@@H](C(=O)O)[C@H]4CC[C@]3(C2)[C@H]1O` (some centres undefined), the figure is 2; as for `C[C@H]1O[C@@H](O[C@H]2[C@@H](O)C[C@H](O[C@H]3[C@@H](O)C[C@H](O[C@H]4CC[C@]5(C)C6CC[C@]7(C)[C@@H](C8=CC(=O)OC8)CC[C@]7(O)C6CC[C@@H]5C4)O[C@@H]3C)O[C@@H]2C)C[C@H](O)[C@@H]1O` (some centres undefined), 2; as for `CCC(C)C(=O)O[C@H]1[C@H](O)C2C(CN3CC(C)CCC3[C@@]2(C)O)C2C[C@]34O[C@]5(O)C(OC(=O)C(C)(O)C(C)O)CC[C@@]3(C)C5C(OC(C)=O)[C@@H](OC(C)=O)C4[C@@]21O` (some centres undefined), 2.
On the same count and under the same terms, as for `C/C=C(\C)C(=O)O[C@H]1C[C@@H](OC(C)=O)[C@@]2(C(=O)OC)CO[C@@H]3C2[C@]12CO[C@](O)(C(=O)OC)[C@H]2[C@](C)(C12O[C@@]1(C)[C@H]1C[C@@H]2OC2OC=C[C@@]21O)[C@@H]3O` (some centres undefined), the figure is 2.
The compound `COc1ccc2c(c1OC)C(=O)O[C@H]2[C@H]1c2cc3c(cc2CCN1C)OCO3` displayed an inclusion score of 2.

Another test can be described thus: suppressors of polyglutamine aggregation in yeast, 75Q-TubH (AID 1616). To be noted: S. cerevisiae 75Q-TubH polyglutamine aggregation suppression; stronger effect = higher value.
`C[C@@H]1CC[C@H]2[C@@H](C)C(=O)O[C@@H]3OC4(C)CC[C@@H]1[C@]32OO4` registered an aggregation suppression score of 0.15.
Compound `CO[C@H]1[C@H](O)[C@H](O[C@H]2CC[C@]3(C)C4CC[C@]5(C)C(C6=CC(=O)OC6)CC[C@]5(O)C4CC[C@@H]3C2)O[C@@H](C)[C@@H]1O` (some centres undefined) gave an aggregation suppression score of 1.46.
The same measure, in the same setting: with `COc1ccc2c(c1)[C@]13CCCC[C@H]1[C@H](C2)N(C)CC3` the figure was 1.29; with `CC(=O)C1=C(O)C2C3c4c[nH]c5cccc(c45)CC3C(C)(C)N2C1=O` (centres undefined), 0.0191.
Same read-out and setting: with `O=C1CC2OCC=C3CN4CC[C@]56c7ccccc7N1C5[C@H]2[C@H]3CC46` (some centres undefined) the figure was 0.688; with `C=C1C2CC[C@H]3[C@]4(C)C[C@H](OC5OC(CO)C(OS(=O)(=O)O)C(OS(=O)(=O)O)C5OC(=O)CC(C)C)C[C@@H](C(=O)O)[C@H]4CC[C@]3(C2)[C@H]1O` (some centres undefined), 1.68.
Same read-out and setting: with `C[C@H]1O[C@@H](O[C@H]2[C@@H](O)C[C@H](O[C@H]3[C@@H](O)C[C@H](O[C@H]4CC[C@]5(C)C6CC[C@]7(C)[C@@H](C8=CC(=O)OC8)CC[C@]7(O)C6CC[C@@H]5C4)O[C@@H]3C)O[C@@H]2C)C[C@H](O)[C@@H]1O` (some centres undefined) the figure was 0.858; with `CCC(C)C(=O)O[C@H]1[C@H](O)C2C(CN3CC(C)CCC3[C@@]2(C)O)C2C[C@]34O[C@]5(O)C(OC(=O)C(C)(O)C(C)O)CC[C@@]3(C)C5C(OC(C)=O)[C@@H](OC(C)=O)C4[C@@]21O` (some centres undefined), 1.75.
In the case of `C/C=C(\C)C(=O)O[C@H]1C[C@@H](OC(C)=O)[C@@]2(C(=O)OC)CO[C@@H]3C2[C@]12CO[C@](O)(C(=O)OC)[C@H]2[C@](C)(C12O[C@@]1(C)[C@H]1C[C@@H]2OC2OC=C[C@@]21O)[C@@H]3O` (some centres undefined), the aggregation suppression score came out at 1.
In the case of `COc1ccc2c(c1OC)C(=O)O[C@H]2[C@H]1c2cc3c(cc2CCN1C)OCO3`, the aggregation suppression score worked out at 1.24.
